Source: PubChem BioAssay
This is a sample that favours compounds with a hit; in the whole collection about 3.4% have one here.
FBW7 activator: FBW7 E3 ligase activators, primary screen, biochemical, AlphaScreen, human. AlphaScreen FBW7–phospho-cyclin E peptide binding, activator screen. F-box/WD repeat-containing protein 7 (Homo sapiens), Q969H0. AID 1259310, 2017. 650,000 tested, 0.13% active. normalized activity (activation), % at 26.1 µM; in the data active = normalized activity above about 1.9%;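 also: purified mutant Fbw7 with reduced substrate affinity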
MITF inh: MITF inhibitors, primary screen, biochemical, AlphaScreen, human | Microphthalmia-associated transcription factor (Homo sapiens), O75030 | AlphaScreen MITF homodimerization, bead proximity signal | inhibition, % at 2.6 µM | 650,000 tested, 0.91% active; in the data active = inhibition above about 50%
GPR151 activ: activators of human GPR151, primary screen, cell-based, PathHunter beta-arrestin, luminescence. PathHunter beta-arrestin GPR151 cells. activation, % at 11.2 µM. 650,000 tested, 1% active. AID 1508602, 2020; in the data active = activation above about 4.9%
Target sequence (Q8TDV0 whole entry, looked up): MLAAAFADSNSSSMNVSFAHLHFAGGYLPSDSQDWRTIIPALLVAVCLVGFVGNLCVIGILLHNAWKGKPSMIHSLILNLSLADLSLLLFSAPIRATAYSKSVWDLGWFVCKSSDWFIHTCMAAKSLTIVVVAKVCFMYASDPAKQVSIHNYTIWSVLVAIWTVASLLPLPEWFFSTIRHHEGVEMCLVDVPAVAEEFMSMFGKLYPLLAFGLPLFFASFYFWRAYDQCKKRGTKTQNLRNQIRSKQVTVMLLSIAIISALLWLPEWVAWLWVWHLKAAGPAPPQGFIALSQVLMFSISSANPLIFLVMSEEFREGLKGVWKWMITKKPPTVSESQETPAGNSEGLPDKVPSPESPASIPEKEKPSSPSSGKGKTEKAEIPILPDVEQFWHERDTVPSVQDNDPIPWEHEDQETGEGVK
TEAD-YAP inh: TEAD-YAP interaction inhibition, primary screen, TEAD-YAP interaction inhibitor project, luminescence, HEK-TIYL cells; AID 1259422, 2018; inhibition, % at 9.12 µM; 640,000 tested, 1.4% active; TEAD-Gal4/YAP UAS-luciferase luminescence; in the data active = inhibition above about 32%
GPR151 confirm: GPR151 activators, triplicate retest, confirmation, cell-based, PathHunter beta-arrestin, luminescence | shares compounds with GPR151 activ | GPR151 PathHunter beta-arrestin cells, 90 min; % of EA-reagent control over plate median | activation, % at 11.2 µM | 6,700 tested, under 10 active;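 active = mean percent activation across replicates above the confirmation screen cutoff of 4.91%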
GPR119 counter: GPR119 activators in beta-arrestin cells, counter-screen for GPR151 activator project, cell-based, PathHunter beta-arrestin, luminescence, triplicate; 90 min; 0 = compound-well median, 100 = enzyme-acceptor control; activation, % at 11.2 µM; 6,700 tested, 0.3% active; AID 1508611, 2020; shares compounds with GPR151 activ;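 active = mean percent activation in the counterscreen above 29.09%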;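 also: counterscreen on off-target GPR119 to flag nonselective hits from the GPR151 activator screen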
Each line names hits and unclear results; the compound was inactive in the other large screens (follow-up assays come after a bar, where shown); ! = a repeat was not active.

CCCCC[C@@](C)(O)/C=C/[C@@H]1C(C/C=C\CCCC(=O)O)[C@@H](O)C[C@H]1O (stereo partly drawn)	GPR151 activ 7.1 (no result: FBW7 activator, TEAD-YAP inh) | GPR151 confirm inactive | GPR119 counter inactive
O=C(C1CCC1)N1CCOc2ccc(CN3CCN(c4ccccn4)CC3)cc2C1	none
Nc1c(C(=O)Nc2ccc(Br)cc2)sc2nc3c(cc12)C(=O)CCC3	none
CN(C)c1c(C(=O)N2CC(=O)Nc3ccccc32)cc([N+](=O)[O-])cc1[N+](=O)[O-]	none
CCOC(=O)c1c(NC(=O)CC)sc2c1CCCC2	GPR151 activ 5.1 | GPR151 confirm inactive | GPR119 counter inactive
C=CCNC(=O)CN(c1ccccc1F)S(=O)(=O)c1ccc(C)cc1	GPR151 activ 6.6 | GPR151 confirm inactive | GPR119 counter inactive
O=C1Nc2ccccc2C1=Nc1ccccc1NS(=O)(=O)c1ccc2ccccc2c1	none
CCC(=O)Oc1ccc(C(=O)N2CCN(c3ccc(OC)cc3)CC2)cc1	none
Clc1cccc(CN2CCN(c3nc4nonc4nc3NC3CC3)CC2)c1	GPR151 activ 11.4 | GPR151 confirm inactive | GPR119 counter inactive
COCCCNC(=O)CCCc1ccc(OC)c(C)c1	GPR151 activ 13 | GPR151 confirm inactive | GPR119 counter inactive
CCN(CC)c1ccc(/C=N/n2cnnc2)c(O)c1	GPR151 activ 10 | GPR151 confirm inactive | GPR119 counter inactive
O=C(c1ccc2c(=O)n(-c3ccccc3)c(=S)[nH]c2c1)N1CCOCC1	none
CCOC(=O)COc1ccc2c(=O)c(-c3ccccc3F)c(C)oc2c1	GPR151 activ 6.2 | GPR151 confirm inactive | GPR119 counter inactive
CN(Cc1nc(-c2cccnc2)no1)S(=O)(=O)c1ccc(Br)cc1	none
CCOC(=O)CN1C(=O)c2ccccc2S1(=O)=O	none
COc1ccccc1/C=N/Nc1nc(-c2ccccc2)cs1	none
O=C(Nc1ccc(C23CC4CC(CC(c5ccccc5)(C4)C2)C3)cc1)c1ccc([N+](=O)[O-])cc1	none
CC(=O)N1C(=S)NC(=O)/C1=C/c1cc2cc(C)ccc2nc1N1CCCCC1	none
CCCS(=O)(=O)N1CCN(Cc2ccccc2[N+](=O)[O-])CC1	none
COc1cc(/C=N\Nc2cc(=O)n(C)c(=O)n2C)ccc1O	GPR151 activ 5.7 | GPR151 confirm inactive | GPR119 counter inactive
Cc1cccc(OCCCN2CCOCC2)c1C	GPR151 activ 5.1 | GPR151 confirm inactive | GPR119 counter inactive
CNC(=O)/C(C#N)=C/c1ccc(-c2nc3ccccc3s2)o1	GPR151 activ 5.5 | GPR151 confirm inactive | GPR119 counter inactive
CCCCCCCCCC(=O)NCCS(=O)(=O)O	none
COc1ccc(/C=N/NC(=O)c2ccc(=O)n(C)c2)cc1OC	GPR151 activ 10 | GPR151 confirm inactive | GPR119 counter inactive
Cc1cccc(N2CCN(C(=O)c3cccc(N4C(=O)C5CC=CCC5C4=O)c3)CC2)c1C (stereo not drawn)	none
C/C=C/c1ccc(OCCNC)c(OC)c1	none
O=c1cc2oc3cc(O)c(O)cc3c(-c3ccccc3)c-2cc1O	MITF inh 104, GPR151 activ 6.2 | GPR151 confirm inactive | GPR119 counter inactive
CCN(C(=O)c1ccc([N+](=O)[O-])cc1Cl)c1ccccc1C	GPR151 activ 8.6 | GPR151 confirm inactive | GPR119 counter inactive
Oc1ccccc1-c1csc(Nc2ccccn2)n1	GPR151 activ 7.6 | GPR151 confirm inactive | GPR119 counter inactive
O=C(NCCC1=CCCCC1)C1CC(=O)N(C2CCCC2)C1 (stereo not drawn)	GPR151 activ 5.5 | GPR151 confirm inactive | GPR119 counter inactive
O=C(CNc1n[nH]c(=O)[nH]c1=O)N/N=C/c1ccccc1	GPR151 activ 8.1 | GPR151 confirm inactive | GPR119 counter inactive
COc1cccc(-c2cc(C(=O)Nn3cnnc3)c3ccccc3n2)c1	GPR151 activ 5.1 | GPR151 confirm inactive | GPR119 counter inactive
CCOC(=O)N1CCC(NC(=O)C(=O)CC(=O)c2ccc(OC)cc2)CC1	GPR151 activ 5.4 | GPR151 confirm inactive | GPR119 counter inactive
COc1ccc2c(c1)COC1(CCN(C(=O)Nc3ccc(C)cc3)CC1)O2	none
COc1ccc(N(Cc2cccs2)C(=O)CCl)cc1	none
Cc1ccccc1-n1c(=S)sc2c(=O)n(-c3ccccc3)c(SCC(=O)c3ccccc3)nc21	none
COC(=O)C1=C(C)N(C)C(=O)NC1c1c(Cl)cccc1Cl (stereo not drawn)	none
CNC(=O)c1ncccc1Nc1cc(Nc2ccc(C(=O)N(C)C)cc2OC)ncc1C(F)(F)F	none
O=C(COc1ccccc1F)Nc1nccs1	none
CCOc1cc(/C=N/Nc2ccccn2)ccc1OCc1ccc(C(=O)OC)o1	GPR151 activ 5.4 | GPR151 confirm inactive | GPR119 counter inactive
c1ccc(-c2noc(-c3cccc4ccccc34)n2)nc1	none
Fc1ccccc1N1CCN(C2CCN(Cc3ccccc3)CC2)CC1	none
O=C(NCc1ccccc1)c1ccc2nc(N3CCc4ccccc4C3)sc2c1	GPR151 activ 5.6 | GPR151 confirm inactive | GPR119 counter inactive
Cc1cc(C)c(-n2c(O)c(/C=C3\C=CC=N3)c(=O)[nH]c2=O)c(C)c1	GPR151 activ 7.3, TEAD-YAP inh 46 | GPR151 confirm inactive | GPR119 counter inactive
O=C(Nc1nc(-c2ccccc2)c(C(=O)c2ccccc2)s1)c1ccccc1[N+](=O)[O-]	GPR151 activ 5.0 | GPR151 confirm inactive | GPR119 counter inactive
COc1cc(C2C(C(=O)OC(C)(C)C)=C(C)NC3=C2C(=O)CC(C)(C)C3)ccc1O (stereo not drawn)	GPR151 activ 5.4 | GPR151 confirm inactive | GPR119 counter inactive
O=C(CCCOc1ccccc1)Nc1ccccc1C(=O)N1CCOCC1	GPR151 activ 9.4 | GPR151 confirm inactive | GPR119 counter inactive
O=C(CSc1nc(N2CCCCC2)nc(N2CCCCC2)n1)Nc1ccc(F)cc1	GPR151 activ 9.8 | GPR151 confirm inactive | GPR119 counter inactive
Cc1ccc(N=Cc2cc(-c3ccccc3)sc2S)c(C)c1	none
